The values below come from PubChem BioAssay (NCATS).

The target in experiment [1] is Cytochrome P450 2D6 (Homo sapiens) (UniProt P10635). The experiment can be described thus: Cytochrome P450 family 2 subfamily D member 6 (CYP2D6) small molecule antagonists: luciferase biochemical (cell-free) qHTS assay (AID 1645840). A digest of the protocol:
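P450-Glo luminescent screen: recombinant CYP2D6 enzyme–proluciferin substrate mix preincubated with compound 10 min at room temperature, then NADPH regeneration added for 1 h at room temperature. Detection reagent added for 20 min; luciferin light read as relative luminescence units.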
(In general: In qHTS, concentration-response curves come from the screen itself.)

In experiment [2] the target is Cytochrome P450 2C9 (Homo sapiens) (UniProt P11712). The experiment can be described thus: Cytochrome P450 family 2 subfamily C member 9 (CYP2C9) small molecule antagonists: luciferase biochemical (cell-free) qHTS assay (AID 1645842). The method, boiled down:
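Luminescence, after 20 min with luciferin detection reagent, reflected CYP2C9 turnover during a 1 h NADPH-driven reaction at 37C. Enzyme-substrate mix contained 0.4% bovine serum albumin and was preincubated with compound 10 min at room temperature.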

Records with an inconclusive call do not appear. Unmarked numbers belong to inactive results. Calls of active or inactive are those of the source. Calls follow the shape of the dose curve; as a rule, active = well fitted curve in the direction sought with a large enough effect in the repeat runs; inconclusive = weak or mixed curves; inactive = no such curve, though single readings can be large; an effect the other way counts as inactive or inconclusive.
Also: nearly all actives have a fitted effect of over 55% in size.
Potency is read from the fitted curve at half-maximal effect.

Chain of Cytochrome P450 2D6 (Homo sapiens) (P10635 whole entry, looked up): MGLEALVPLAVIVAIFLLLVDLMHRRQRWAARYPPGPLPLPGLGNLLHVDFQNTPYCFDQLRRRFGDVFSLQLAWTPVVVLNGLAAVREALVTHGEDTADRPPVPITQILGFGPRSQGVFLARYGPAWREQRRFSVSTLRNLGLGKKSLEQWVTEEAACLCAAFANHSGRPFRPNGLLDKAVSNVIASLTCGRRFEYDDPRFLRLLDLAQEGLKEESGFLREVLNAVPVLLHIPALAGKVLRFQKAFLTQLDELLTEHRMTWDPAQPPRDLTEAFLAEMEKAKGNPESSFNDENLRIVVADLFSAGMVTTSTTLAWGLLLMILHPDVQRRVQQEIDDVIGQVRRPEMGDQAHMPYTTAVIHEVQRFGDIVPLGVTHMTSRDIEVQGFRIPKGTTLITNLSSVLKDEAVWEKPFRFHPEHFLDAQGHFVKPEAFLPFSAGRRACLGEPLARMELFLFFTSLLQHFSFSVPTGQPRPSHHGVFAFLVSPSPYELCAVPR
Chain of Cytochrome P450 2C9 (Homo sapiens) (P11712 whole entry, looked up): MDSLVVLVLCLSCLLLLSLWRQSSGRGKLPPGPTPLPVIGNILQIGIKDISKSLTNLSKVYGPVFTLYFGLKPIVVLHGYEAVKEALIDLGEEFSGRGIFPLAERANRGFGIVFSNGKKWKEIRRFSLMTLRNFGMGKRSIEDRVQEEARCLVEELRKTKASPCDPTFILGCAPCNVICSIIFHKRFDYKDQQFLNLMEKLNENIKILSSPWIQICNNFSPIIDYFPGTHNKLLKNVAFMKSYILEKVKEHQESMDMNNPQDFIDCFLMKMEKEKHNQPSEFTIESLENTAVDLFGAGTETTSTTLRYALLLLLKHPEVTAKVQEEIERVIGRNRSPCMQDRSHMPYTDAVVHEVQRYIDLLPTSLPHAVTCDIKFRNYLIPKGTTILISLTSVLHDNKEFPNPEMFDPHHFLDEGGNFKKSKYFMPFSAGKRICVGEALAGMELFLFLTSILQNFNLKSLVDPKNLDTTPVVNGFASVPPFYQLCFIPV

For `COC(=O)Cc1ccc(NC(=O)C2=C(C)NC(Nc3nc4ccccc4o3)=NC2c2ccccc2Cl)cc1` (stereo unspecified), the Potency result in experiment [1] is “inactive”. For the same compound, the Potency in experiment [2] was 0.756 µM (active).
As to `CC1=C(C(=O)NCc2cncn2C)C(c2ccccc2Cl)N=C(Nc2nc3ccccc3o2)N1` (stereo unspecified), the Potency in experiment [1] is 9.52 µM (active); in experiment [2] it was 7.56 µM (active).
Taken in the same sequence, the figures for `COC(=O)C1=C(c2ccccc2)c2ccccc2S(=O)(=O)N1CC(=O)Nc1ccccc1Cl` were 3.79 µM (active) and 4.77 µM (active).
Taken in the same sequence, the figures for `CCn1cc2nc(SCC(=O)Nc3ccc(OC)c(OC)c3)n(Cc3ccc(Cl)cc3)c(=O)c2n1` were 9.52 µM (active) and 3.79 µM (active).
For `COc1cccc(NC(=O)Cn2c(=O)n(CC(=O)NCc3ccc(C)cc3)c(=O)c3sccc32)c1`, the Potency in experiment [1] is 0.107 µM (active); in experiment [2], 6.01 µM (active).
For `Nc1ccn(C2O[C@H](CO)[C@@H](O)[C@@H]2O)c(=O)n1` (stereo partly specified) the same measures were “inactive” and “inactive”.
Taken in the same sequence, the figures for `C[C@H]1[C@@H](OC(=O)CCC(=O)O)O[C@@H]2O[C@]3(C)CC[C@H]4[C@H](C)CC[C@@H]1[C@@]24OO3` were “inactive” and “inactive”.
For `CC1=C(C(=O)Nc2ccccc2C)C(c2cccnc2)n2nc(SCc3ccccc3)nc2N1` (stereo unspecified) the same measures were “inactive” and 2.39 µM (active).
As for `CCOc1ccccc1NC(=O)CSc1nc2ccccc2c2nc(CCn3cncc3C)nn12`, the Potency was 10.7 µM (active) in experiment [1] and 0.952 µM (active) in experiment [2].
With `CCOC(=O)C1=C(O)c2ccccc2S(=O)(=O)N1C`, the Potency result in experiment [1] and in experiment [2] was “inactive” in each case.
For the compound `CCc1ccc(-n2c(SCc3ccccc3Cl)nc3[nH]ncc3c2=O)cc1`, the values for the Potency in experiment [1] and in experiment [2] were 15.1 µM (active) and 23.9 µM (active), respectively.
For `Cc1cccc(NC(c2ccccc2F)c2ccc3ccc(C)nc3c2O)n1` (stereo unspecified) the same measures were “inactive” and 6.01 µM (active).
For the compound `Cc1ccn2c(Nc3ccccc3C)c(-c3ccccn3)nc2c1`, the Potency in experiment [1] was 19 µM (active); in experiment [2], 0.952 µM (active).
For `Cc1ccc2nc(-c3ccccn3)c(Nc3ccccc3C)n2c1` the same measures were 21.3 µM (active) and 1.9 µM (active).
For `CCOc1ccc(-c2cc(NC(=O)Nc3ccccc3Cl)c(C(=O)OC)s2)cc1` the same measures were “inactive” and 5.35 µM (active).
For `CCc1ccc(C2=CC(c3cccc(C)c3)n3c(nc4ccccc43)N2)cc1` (stereo unspecified) the same measures were 9.52 µM (active) and 6.01 µM (active).
Consider `COc1ccc(CC(=O)Nc2c(C(=O)N3CCN(c4ccccc4F)CC3)oc3ccccc23)cc1OC`, for which the Potency result in experiment [1] and in experiment [2] was “inactive” in each case.
`CCOc1ccc(C(NC(=O)c2cc(OC)c(OC)c(OC)c2)c2cc(Cl)c3cccnc3c2O)cc1` (stereo unspecified): the Potency result in experiment [1] is “inactive”. For the same compound, the Potency in experiment [2] is 30.1 µM (active).
Taken in the same sequence, the figures for `Cc1c(Cl)cccc1NC(=O)Cn1cc(C(=O)C2CCCCC2)c2ccccc21` were 5.35 µM (active) and 2.13 µM (active).
As for `O=C(CSc1nc(-c2ccc(F)cc2)[nH]c1-c1ccc(F)cc1)Nc1ccc2c(c1)OCO2`, the Potency in experiment [1] is 2.13 µM (active); in experiment [2], 0.849 µM (active).
For `CCc1ccc(-n2c(SCc3ccccc3F)nc3[nH]ncc3c2=O)cc1` the same measures were 12 µM (active) and 4.77 µM (active).
For `COc1ccc(-n2nc3c(N4CCCC(C(=O)NCc5cccc(F)c5)C4)nnc(C)c3c2C)cc1` (stereo unspecified) the same measures were 1.69 µM (active) and 8.49 µM (active).
On to `COc1ccc(-n2nc3c(N4CCCC(C(=O)NCc5ccccc5C)C4)nnc(C)c3c2C)cc1` (stereo unspecified), for which the figures for the Potency in experiment [1] and in experiment [2] were 4.77 µM (active) and 0.477 µM (active), respectively.
Taken in the same sequence, the figures for `Cc1cccc(NC(c2ccccc2C)c2ccc3ccc(C)nc3c2O)n1` (stereo unspecified) were “inactive” and 6.74 µM (active).
Taken in the same sequence, the figures for `NS(=O)(=O)c1ccc(Cc2c(-c3cccc(-c4ccccc4)c3)nn(-c3nc(C(=O)O)cs3)c2C2CC2)cc1` were 21.3 µM (active) and 23.9 µM (active).
For `COc1ccc(NC(=O)CSc2nc(-c3cccs3)cc(C(F)(F)F)n2)cc1OC` the same measures were “inactive” and “inactive”.
Take `CCc1ccc(-c2nc(CSCC(=O)NCc3ccc(C)cc3)c(C)o2)cc1`: the Potency in experiment [1] is 15.1 µM (active); in experiment [2] it was 2.68 µM (active).
Taken in the same sequence, the figures for `Cc1ccc(NC(=O)Cn2c(=O)n(CCC(=O)N3CCc4ccccc4C3)c(=O)c3ccccc32)c(C)c1` were “inactive” and 0.338 µM (active).
Taken in the same sequence, the figures for `COC(=O)c1cnc(N2CCN(c3ccc(OC)cc3)CC2)c2ccccc12` were “inactive” and 2.13 µM (active).
Taken in the same sequence, the figures for `CCN(CC)S(=O)(=O)c1ccc2c(c1)nc(CN(C)C(=O)Nc1cccc(Cl)c1)n2C` were 26.8 µM (active) and 0.849 µM (active).
For the compound `CC1(C#N)CCN(c2c(C(=O)N3CCC(C(=O)C4CC4)CC3)cnc3ccc(F)cc23)CC1`, the Potency was 10.7 µM (active) in experiment [1] and 1.9 µM (active) in experiment [2].
For `CC(=O)Nc1ccc(C)cc1-c1nc2ccccc2n(CC(=O)Nc2cc(Cl)ccc2C)c1=O` the same measures were 0.338 µM (active) and 3.01 µM (active).
For the compound `COc1ccccc1CNC(=O)C1CCCN(c2nc3ccccc3n3cccc23)C1` (stereo unspecified), the Potency was 2.68 µM (active) in experiment [1] and 0.0674 µM (active) in experiment [2].
For `COc1ccc(Br)c2c1-c1nc(NC(=O)c3ccccc3SC)sc1C2` the same measures were “inactive” and “inactive”.
For `CCOC(=O)c1ccc(Nc2nc3nonc3nc2Nc2cccc(C)c2C)cc1` the same measures were 10.7 µM (active) and “inactive”.
For `CC1=C(C(=O)Nc2ccc(CN)cc2)C(c2ccccc2Cl)N=C(Nc2nc3ccccc3o2)N1` (stereo unspecified) the same measures were 15.1 µM (active) and 10.7 µM (active).
Take `Cc1cccc(C)c1NC(=O)Cn1cc(C(=O)c2ccco2)c2ccccc21`: the Potency was 9.52 µM (active) in experiment [1] and 3.79 µM (active) in experiment [2].
Taken in the same sequence, the figures for `O=C(CSc1nccn1Cc1ccc(F)cc1)Nc1nc2ccccc2s1` were 10.7 µM (active) and 7.56 µM (active).
